# Data as given in PubChem BioAssay (NCI).
# This is part of a sample that, as a whole, favours compounds with a hit. Of some 83,000 tested, about 20% had one in any assay.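 48-hour exposure, single concentration, 96-well plates; percent growth endpoint where 0 means no net growth. Active: below 10.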 A number with no mark means an inactive call. Calls of active or inactive are those of the source.
# Experiments:
# Test in all cases: NCI-60 one-dose screen, 48 h (100 = growth as untreated, 0 = no growth, -100 = all killed)
# K-562 leukemia = details: 10 µM unless noted
# RXF 393 renal = details: 10 µM unless noted
# SF-295 CNS = details: 10 µM unless noted
# UACC-257 melanoma = details: 10 µM unless noted
# SNB-75 CNS = details: 10 µM unless noted
# U251 CNS = details: 10 µM unless noted
# SK-MEL-5 melanoma = details: 10 µM unless noted
# SK-MEL-2 melanoma = details: 10 µM unless noted
# SN12C renal = details: 10 µM unless noted
# HL-60(TB) leukemia = details: 10 µM unless noted
# MOLT-4 leukemia = details: 10 µM
# RPMI-8226 leukemia = details: 10 µM unless noted
# BT-549 breast = details: 10 µM
# NCI-H460 lung = details: 10 µM unless noted
# MALME-3M melanoma = details: 10 µM unless noted
# UO-31 renal = details: 10 µM unless noted
# SR leukemia = details: 10 µM
# IGROV1 ovarian = details: 10 µM
# HCT-116 colon = details: 10 µM unless noted
# HCC-2998 colon = details: 10 µM unless noted
SMILES,growth (K-562 leukemia),growth (RXF 393 renal),growth (SF-295 CNS),growth (UACC-257 melanoma),growth (SNB-75 CNS),growth (U251 CNS),growth (SK-MEL-5 melanoma),growth (SK-MEL-2 melanoma),growth (SN12C renal),growth (HL-60(TB) leukemia),growth (MOLT-4 leukemia),growth (RPMI-8226 leukemia),growth (BT-549 breast),growth (NCI-H460 lung),growth (MALME-3M melanoma),growth (UO-31 renal),growth (SR leukemia),growth (IGROV1 ovarian),growth (HCT-116 colon),growth (HCC-2998 colon)
N#CC(C#N)=Cc1ccc2ccccc2c1,102%,96.5%,111%,108%,103%,104%,101%,102%,111%,96.4%,107%,90.3%,100%,,,,,,,
CCCCn1cc(C(=O)/C(C#N)=C/c2cc3ccccc3nc2Cl)c2cc(OC)ccc21,47.5%,,95.9%,98.5%,75.4%,83.2%,,115%,79.2%,88.7%,67.8%,,91.7%,101%,88.6%,61.6%,-12% (active),61.2%,23.6%,96.8%
Cc1nnc([S-])s1.[Au+].c1ccc([PH+](c2ccccc2)c2ccccc2)cc1,1.12% (active),-84.6% (active),75%,-12.4% (active),-76.3% (active),-59.9% (active),-45.9% (active),-12.2% (active),6.71% (active),-15.2% (active),-9.08% (active),-1.82% (active),,57.3%,-61.6% (active),-3.87% (active),7.04% (active),-25.4% (active),-60.1% (active),37%
CC[C@@H](C)/C=C(C)/C=C/C(=O)c1c(O)c(-c2ccc(O)cc2)cn(O)c1=O,12.1%,19.8%,-28.7% (active),-29.8% (active),2.38% (active),3.54% (active),-75.6% (active),59.7%,13.6%,,,22.5%,18%,1% (active),-7% (active),-8.98% (active),,5.54% (active),16.7%,36.4%
COc1cc(C2CC(=O)Nc3nc(N)[se]c32)cc(OC)c1OC (stereo unspecified),83.9%,116%,7.05% (active),99.6%,98.9%,29.8%,99%,89.2%,64.6%,89.1%,82.7%,101%,130%,25.1%,105%,99.9%,65.8%,62%,74.9%,107%
CC(=O)[O][Hg][CH2]C1(C)COC(C)([CH2][Hg][O]C(C)=O)CO1 (stereo unspecified),-30.8% (active),,69.2%,93.6%,38%,-96.2% (active),-35.9% (active),63.2%,-87.1% (active),74.4%,-19.9% (active),26%,-100% (active),78.1%,,-39.3% (active),9.98% (active),-81% (active),,4.37% (active)
C[C@]12C[C@H](O)[C@H]3[C@@H](CCC4=CC(=O)CC[C@@]43C)[C@@H]1CC[C@@H]2O,104%,109%,85.6%,,85.7%,,100%,,101%,105%,103%,98.3%,104%,108%,,77.7%,97.4%,105%,101%,95.3%
CC(=O)O[C@H]1C[C@H](O[C@H]2[C@@H](O)C[C@H](O[C@H]3[C@@H](O)C[C@H](O[C@H]4CC[C@@]5(C)C(CCC6C5C[C@@H](O)[C@]5(C)[C@@H](C7=CC(=O)OC7)CC[C@]65O)C4)O[C@@H]3C)O[C@@H]2C)O[C@H](C)[C@H]1O[C@@H]1O[C@H](CO)[C@@H](O)[C@H](O)[C@H]1O (stereo partly specified),,-53.8% (active),-84% (active),-100% (active),,-100% (active),-100% (active),,-38.9% (active),-46.4% (active),-32.1% (active),-0.309% (active),-91% (active),-88.3% (active),-36% (active),-80.1% (active),-31% (active),7.96% (active),-90.5% (active),-95% (active)
Nc1ccc(N)c2c1Oc1ccccc1O2,92.1%,,101%,102%,108%,94.3%,72.6%,95.9%,,69.4%,81.6%,81%,97.9%,117%,111%,134%,,6.91% (active),95.7%,108%
C#CC1(O)CCC2(C)C(CCC3C4CCC(=O)C4(C)CCC32)C1 (stereo unspecified),92.6%,110%,94.1%,93.9%,84.4%,93.9%,96.2%,92%,,93.5%,97.3%,83.7%,,102%,103%,86.8%,94.5%,104%,92.3%,106%
c1ccc([As]=[As]c2ccccc2)cc1 (stereo unspecified),-60.2% (active),-80.3% (active),43.8%,-71.4% (active),14.3%,-98.7% (active),-70.5% (active),,-20.9% (active),-50.4% (active),-49.1% (active),-47.4% (active),-96.5% (active),-45.2% (active),-84.5% (active),-96% (active),-47.5% (active),-84.1% (active),,0.927% (active)
O=C(CCF)c1ccc(O)cc1,98.9%,109%,100%,98.2%,96.9%,106%,117%,105%,100%,99.2%,100%,97.5%,110%,,108%,87%,96%,100%,103%,108%
Cc1cc(NC(=O)/C=C/c2ccc([N+](=O)[O-])cc2)ccc1S(=O)(=O)F,94.7%,119%,,97.4%,106%,102%,100%,107%,92.4%,98.5%,89.5%,87%,106%,103%,103%,71.8%,81.3%,101%,113%,102%
CC(/C=N/N=C(N)N)=N/N=C(N)N,82.1%,,93.6%,113%,,89.6%,107%,14.8%,94.9%,84.5%,101%,95.7%,,66.2%,,69.9%,78.4%,,83.9%,-14.8% (active)
CC(C)(C)N(Cc1ccccc1)N=O,101%,93.1%,100%,92.1%,86.5%,99.3%,99.1%,94.6%,91.9%,106%,104%,99.2%,102%,107%,107%,96.7%,,103%,,110%
CNC(=O)O/N=C(/C)c1ccc(Cl)cc1,92.9%,110%,101%,104%,87.4%,,101%,97.2%,105%,92.1%,93.9%,96.3%,91.1%,113%,101%,83.8%,90%,101%,99.9%,105%
O=C(O)c1nn(Cc2ccc(Cl)cc2)c2ccccc12,104%,123%,,93.1%,95.9%,100%,97.2%,114%,93.7%,103%,111%,98.4%,,105%,113%,95.7%,97.3%,122%,103%,120%
O=[N+]([O-])c1ccc2cnn(CSP(=S)(c3ccccc3)c3ccccc3)c2c1,19%,70.1%,96.3%,86.3%,70.6%,74.1%,56%,98.2%,69.9%,35.2%,44%,52.3%,69.7%,,55.3%,58.9%,9.77% (active),67.5%,42.4%,89%
